Source: PubChem BioAssay (Tox21)
Results filed as inconclusive are left out. The source made the active and inactive calls. Unless noted, calls follow the shape of the dose curve; as a rule, active = well fitted curve in the direction sought with a large enough effect in the repeat runs; inconclusive = weak or mixed curves; inactive = no such curve, though single readings can be large; an effect the other way counts as inactive or inconclusive.

Legend:
[1] = target: Thyrotropin-releasing hormone receptor (Homo sapiens) (UniProt P34981); experiment: qHTS assay to identify small molecule agonists of the thyrotropin-releasing hormone receptor (TRHR) signaling pathway (AID 1346891; calls by dose curve; also: series mostly up to about 58 µM)
Chain of Thyrotropin-releasing hormone receptor (Homo sapiens) (P34981 whole entry, looked up): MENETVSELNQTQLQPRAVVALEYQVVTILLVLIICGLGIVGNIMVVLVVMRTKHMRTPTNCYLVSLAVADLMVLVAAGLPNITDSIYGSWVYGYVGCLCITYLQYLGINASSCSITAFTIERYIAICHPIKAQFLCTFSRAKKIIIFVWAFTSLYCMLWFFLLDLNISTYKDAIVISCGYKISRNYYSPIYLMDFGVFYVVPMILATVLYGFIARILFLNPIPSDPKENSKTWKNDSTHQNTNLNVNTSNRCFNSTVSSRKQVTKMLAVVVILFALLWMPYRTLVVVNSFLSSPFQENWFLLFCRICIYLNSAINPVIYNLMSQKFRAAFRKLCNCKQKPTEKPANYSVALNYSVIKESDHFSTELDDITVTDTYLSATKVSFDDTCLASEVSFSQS
Summary of the method: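 Readout was intracellular calcium fluorescence in TRHR-Hek293 cells. Cells were incubated 18 h, dye-loaded 2 h at 37 °C, and treated with compound in agonist mode.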

[2] = Human pregnane X receptor (PXR) small molecule agonists, qHTS cell viability counter screen (AID 1346977); also: nearly all actives have a fitted effect of over 50% in size
Summary of the method: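 In each well, the PXR reporter HepG2 line was checked for viability: CellTiter-Fluor reagent added 23hr post-dosing, fluorescence read after 1hr incubation at 37C.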

[3] = Caspase-3/7 induction in HepG2 cells by small molecules, qHTS assay (AID 1346978); also: nearly all actives have a fitted effect of over 15% in size
Summary of the method: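 Wild-type HepG2 cells (2,000/well) were settled 5 h at 37 C, 5% CO2, then exposed to compounds in DMSO for 17 h. Caspase-3/7 activity was read by luminescence 30 min after adding Caspase-Glo 3/7 reagent at room temperature.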

[4] = Caspase-3/7 induction in CHO-K1 cells by small molecules, qHTS assay (AID 1346980); also: nearly all actives have a fitted effect of over 15% in size
Summary of the method: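 Wild-type cells were seeded at 1,500 per well and settled 5 hr at 37 C, 5% CO2, then exposed to DMSO-dissolved compounds for 17 hr. Caspase-Glo 3/7 reagent was added, and luminescence was read after 30min at room temperature.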

[5] = Caspase-3/7 induction in HepG2 cells by small molecules, qHTS cell viability counter screen (AID 1346981); also: series mostly up to about 92 µM; nearly all actives have a fitted effect of over 30% in size
Summary of the method: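 Fluorescence read-out of live-cell protease activity (CellTiter-Fluor) after 1 hr with reagent. This was measured in the same wells as the caspase-3/7 luminescence, on HepG2 cells exposed to DMSO-dissolved compounds for 16 hr at 37 C.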

[6] = target: Nuclear receptor subfamily 1 group I member 2 (Homo sapiens) (UniProt O75469); experiment: Human pregnane X receptor (PXR) small molecule agonists, qHTS assay (AID 1346982); also: nearly all actives have a fitted effect of over 35% in size; also: potency is read from the fitted curve at half-maximal effect
Chain of Nuclear receptor subfamily 1 group I member 2 (Homo sapiens) (O75469 whole entry, looked up): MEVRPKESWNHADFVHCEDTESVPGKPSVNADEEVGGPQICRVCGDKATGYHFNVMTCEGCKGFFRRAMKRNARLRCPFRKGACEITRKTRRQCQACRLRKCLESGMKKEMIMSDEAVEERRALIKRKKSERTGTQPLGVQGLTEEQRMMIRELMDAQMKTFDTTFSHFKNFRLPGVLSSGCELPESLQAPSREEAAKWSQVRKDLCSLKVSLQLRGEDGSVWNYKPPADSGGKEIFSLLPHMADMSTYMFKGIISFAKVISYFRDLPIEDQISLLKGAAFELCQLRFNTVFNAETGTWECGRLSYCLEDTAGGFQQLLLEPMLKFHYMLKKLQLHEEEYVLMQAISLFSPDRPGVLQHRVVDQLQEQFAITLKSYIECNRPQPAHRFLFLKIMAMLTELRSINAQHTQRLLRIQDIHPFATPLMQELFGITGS
Summary of the method: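 HepG2 PXR-Luc reporter line, 5% charcoal-stripped FBS; 5 hr pre-incubation, compound (DMSO) 24 hr at 37 C/5% CO2; ONE-Glo 30 min RT; luminescence read-out.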

[7] = target: Acetylcholinesterase (Homo sapiens) (UniProt P22303); experiment: Acetylcholinesterase (AChE) small molecule antagonists: colormetric cell-based qHTS assay (AID 1347395; calls by dose curve; also: nearly all actives have a fitted effect of over 30% in size)
Chain of Acetylcholinesterase (Homo sapiens) (P22303 whole entry, looked up): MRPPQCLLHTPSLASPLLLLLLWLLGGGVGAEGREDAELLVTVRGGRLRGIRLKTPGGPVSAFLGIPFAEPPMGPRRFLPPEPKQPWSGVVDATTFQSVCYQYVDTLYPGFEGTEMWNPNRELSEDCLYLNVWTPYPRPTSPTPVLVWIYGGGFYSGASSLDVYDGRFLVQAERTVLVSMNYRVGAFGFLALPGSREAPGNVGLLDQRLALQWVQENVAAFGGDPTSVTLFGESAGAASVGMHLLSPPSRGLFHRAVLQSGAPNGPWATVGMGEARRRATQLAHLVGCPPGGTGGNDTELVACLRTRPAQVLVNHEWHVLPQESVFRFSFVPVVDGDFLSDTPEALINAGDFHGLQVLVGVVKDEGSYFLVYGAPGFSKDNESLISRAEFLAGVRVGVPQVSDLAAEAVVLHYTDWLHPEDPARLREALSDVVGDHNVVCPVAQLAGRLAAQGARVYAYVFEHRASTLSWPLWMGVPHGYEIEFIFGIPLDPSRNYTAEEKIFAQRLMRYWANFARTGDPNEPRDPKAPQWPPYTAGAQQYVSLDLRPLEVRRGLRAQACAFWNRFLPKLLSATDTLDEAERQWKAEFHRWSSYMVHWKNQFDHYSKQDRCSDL
Summary of the method: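 After overnight attachment at 37 C, SH-SY5Y cells get 30 min compound exposure; detection cocktail (acetylthiocholine, DTNB) then incubates 90 min at 37 C, and absorbance reflects AChE-generated thiocholine.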

[8] = target: Acetylcholinesterase (Homo sapiens) (UniProt P22303); experiment: Acetylcholinesterase (AChE) small molecule antagonists: enzyme-based qHTS assay (AID 1347397; calls by dose curve; also: nearly all actives have a fitted effect of over 55% in size); details: Potency: AChE enzyme activity inhibition
Summary of the method: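 Tox21 library chemicals are tested in qHTS format against recombinant human AChE. The enzyme, dispensed at 50 mU/mL, sits with compound for 30 min at room temperature. A DTNB–acetylthiocholine cocktail follows, and colour is read after 10 min.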

[9] = target: Acetylcholinesterase (Homo sapiens) (UniProt P22303); experiment: Acetylcholinesterase (AChE) small molecule antagonists: fluorescence cell-based qHTS assay (AID 1347398; calls by dose curve; also: nearly all actives have a fitted effect of over 50% in size); details: Potency: AChE activity
Summary of the method: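 Cellular AChE inhibition: SH-SY5Y cells treated with test chemical for 30 min at 37 C, then acetylthiocholine hydrolysis followed over 40 min at room temperature via thiocholine-reactive Thiolite Green fluorescence (490/520 nm).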

[10] = target: Acetylcholinesterase (Homo sapiens) (UniProt P22303); experiment: Acetylcholinesterase (AChE) small molecule antagonists: enzyme-based qHTS assay with human liver microsomes (AID 1347399; calls by dose curve; also: nearly all actives have a fitted effect of over 60% in size); details: Potency: qHTS inhibition
Summary of the method: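 Recombinant human AChE (50 mU/mL in the enzyme mix) and human liver microsomes (0.25 mg/mL final) were preincubated with compound and NADPH (0.25 mg/mL final) for 30 min at 37 C. Acetylthiocholine/DTNB was then added; thiocholine was read colorimetrically after 10 min at room temperature.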

[11] = target: Cytochrome P450 2C19 (Homo sapiens) (UniProt P33261); experiment: Cytochrome P450 Family 2 Subfamily C Member 19 (CYP2C19) small molecule antagonists: luciferase reporter qHTS assay (AID 1671197); also: nearly all actives have a fitted effect of over 65% in size; also: potency is read from the fitted curve at half-maximal effect; as to activity change, negative = inhibition: series mostly up to about 120 µM
Chain of Cytochrome P450 2C19 (Homo sapiens) (P33261 whole entry, looked up): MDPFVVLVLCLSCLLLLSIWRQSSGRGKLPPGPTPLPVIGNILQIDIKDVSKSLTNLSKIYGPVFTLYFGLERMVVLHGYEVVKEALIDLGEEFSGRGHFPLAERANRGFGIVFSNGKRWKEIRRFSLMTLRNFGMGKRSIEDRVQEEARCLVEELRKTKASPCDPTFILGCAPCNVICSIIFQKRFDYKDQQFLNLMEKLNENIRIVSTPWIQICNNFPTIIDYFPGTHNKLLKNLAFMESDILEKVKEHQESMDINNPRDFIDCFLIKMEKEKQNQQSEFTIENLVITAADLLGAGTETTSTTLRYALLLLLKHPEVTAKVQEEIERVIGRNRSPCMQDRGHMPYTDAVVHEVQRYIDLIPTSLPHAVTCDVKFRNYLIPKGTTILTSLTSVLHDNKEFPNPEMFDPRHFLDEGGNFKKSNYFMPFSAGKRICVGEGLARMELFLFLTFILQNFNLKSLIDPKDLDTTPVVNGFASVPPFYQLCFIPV
Summary of the method: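 Inhibition of CYP2C19 was scored from loss of luminescence in a P450-Glo proluciferin substrate assay, NADPH-started and run 1 h at 37C, with ketoconazole as positive control.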

[12] = target: Cytochrome P450 2C9 (Homo sapiens) (UniProt P11712); experiment: Cytochrome P450 Family 2 Subfamily C Member 9 (CYP2C9) small molecule antagonists: luciferase reporter qHTS assay (AID 1671198); also: nearly all actives have a fitted effect of over 50% in size; also: potency is read from the fitted curve at half-maximal effect; as to activity change, negative = inhibition: series mostly up to about 120 µM
Chain of Cytochrome P450 2C9 (Homo sapiens) (P11712 whole entry, looked up): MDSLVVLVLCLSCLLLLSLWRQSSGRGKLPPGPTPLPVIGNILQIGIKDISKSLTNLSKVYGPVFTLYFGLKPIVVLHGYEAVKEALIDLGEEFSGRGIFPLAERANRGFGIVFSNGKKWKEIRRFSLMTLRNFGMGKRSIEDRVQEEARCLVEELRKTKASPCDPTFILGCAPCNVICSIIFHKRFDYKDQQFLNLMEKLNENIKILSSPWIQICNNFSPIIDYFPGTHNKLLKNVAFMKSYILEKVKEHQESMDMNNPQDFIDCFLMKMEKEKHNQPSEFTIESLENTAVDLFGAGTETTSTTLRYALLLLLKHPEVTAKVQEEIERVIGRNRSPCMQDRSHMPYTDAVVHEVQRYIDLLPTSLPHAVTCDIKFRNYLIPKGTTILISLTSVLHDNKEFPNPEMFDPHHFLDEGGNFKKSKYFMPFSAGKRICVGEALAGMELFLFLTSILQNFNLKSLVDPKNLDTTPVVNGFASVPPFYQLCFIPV
Summary of the method: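 CYP2C9 activity was measured with a P450-Glo proluciferin substrate. Enzyme–substrate mix was held with compound for 10 min at room temperature, then NADPH regeneration solution was added for 1 h at 37C. Luciferin product was read as luminescence.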

[13] = target: Voltage-gated inwardly rectifying potassium channel KCNH2 (Homo sapiens) (UniProt Q12809); experiment: Human Ether-a-go-go-Related Gene (hERG) channel small molecule antagonists: fluorescence cell-based qHTS assay (AID 1671200);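 also: hERG-expressing U2OS cells given a thallium stimulus after FluxOR II dye loading; series mostly up to about 77 µM; nearly all actives have a fitted effect of over 50% in size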
Summary of the method: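 In this thallium-flux screen, overnight-cultured U2OS cells bearing the channel are dye-loaded in darkness for an hour, rested 10 min at room temperature, and then monitored kinetically at 480/540 nm for two minutes post-stimulus.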

[14] = target: Cytochrome P450 3A4 (Homo sapiens) (UniProt P08684); experiment: Cytochrome P450 Family 3 Subfamily A Member 4 (CYP3A4) small molecule antagonists: luciferase reporter qHTS assay (AID 1671201); also: nearly all actives have a fitted effect of over 50% in size; also: potency is read from the fitted curve at half-maximal effect; as to activity change, negative = inhibition: series mostly up to about 120 µM
Chain of Cytochrome P450 3A4 (Homo sapiens) (P08684 whole entry, looked up): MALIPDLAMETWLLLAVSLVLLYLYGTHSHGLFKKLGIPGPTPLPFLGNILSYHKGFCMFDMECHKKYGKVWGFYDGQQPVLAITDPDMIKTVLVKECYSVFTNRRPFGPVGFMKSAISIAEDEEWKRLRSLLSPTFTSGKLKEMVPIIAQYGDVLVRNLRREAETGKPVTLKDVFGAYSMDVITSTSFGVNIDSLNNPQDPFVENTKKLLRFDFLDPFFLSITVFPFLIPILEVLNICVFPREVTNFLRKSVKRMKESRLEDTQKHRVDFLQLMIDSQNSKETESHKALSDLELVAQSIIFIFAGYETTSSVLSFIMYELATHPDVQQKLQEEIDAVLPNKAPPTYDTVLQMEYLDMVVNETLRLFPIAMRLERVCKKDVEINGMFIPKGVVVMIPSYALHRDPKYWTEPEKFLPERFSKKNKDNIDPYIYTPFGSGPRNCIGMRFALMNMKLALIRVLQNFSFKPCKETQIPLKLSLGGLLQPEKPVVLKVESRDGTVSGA
Summary of the method: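 CYP3A4 activity was followed with a P450-Glo proluciferin substrate. Test compounds in DMSO were preincubated 10 min; NADPH regeneration then ran 1 h, and light output was read 20 min after detection reagent.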

[15] = target: Cytochrome P450 2D6 (Homo sapiens) (UniProt P10635); experiment: Cytochrome P450 Family 2 Subfamily D Member 6 (CYP2D6) small molecule antagonists: luciferase reporter qHTS assay (AID 1671196); also: nearly all actives have a fitted effect of over 50% in size; also: potency is read from the fitted curve at half-maximal effect; as to activity change, negative = inhibition: series mostly up to about 120 µM
Chain of Cytochrome P450 2D6 (Homo sapiens) (P10635 whole entry, looked up): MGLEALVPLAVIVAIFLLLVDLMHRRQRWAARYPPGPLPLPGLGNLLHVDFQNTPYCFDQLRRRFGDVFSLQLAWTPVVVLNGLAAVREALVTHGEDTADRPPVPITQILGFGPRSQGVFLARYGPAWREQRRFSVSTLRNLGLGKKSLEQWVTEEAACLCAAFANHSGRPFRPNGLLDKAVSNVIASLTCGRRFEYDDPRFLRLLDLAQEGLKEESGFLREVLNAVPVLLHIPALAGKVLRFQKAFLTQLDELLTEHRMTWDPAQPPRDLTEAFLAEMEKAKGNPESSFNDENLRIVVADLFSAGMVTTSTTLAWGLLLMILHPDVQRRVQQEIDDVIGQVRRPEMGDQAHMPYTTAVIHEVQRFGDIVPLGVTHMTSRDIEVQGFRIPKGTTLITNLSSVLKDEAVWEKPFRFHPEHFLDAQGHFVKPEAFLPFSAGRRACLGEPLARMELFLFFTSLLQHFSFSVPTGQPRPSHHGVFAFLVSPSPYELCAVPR
Summary of the method: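 Luminogenic proluciferin substrate, CYP2D6 enzyme; 10 min RT preincubation with compound, NADPH regeneration system added, 1 h RT. Stop/detection reagent, 20 min RT, luminescence read (RLU). Signal proportional to CYP activity.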

[16] = target: Nuclear receptor subfamily 1 group I member 2 (Rattus norvegicus) (UniProt Q9R1A7); experiment: Rat pregnane X receptor (rPXR) activation by small molecules, qHTS assay (AID 1346983); details: rPXR luciferase reporter cells, One-Glo luminescence, 24 h; max activation: active compounds read high; also: nearly all actives have a fitted effect of over 20% in size
Chain of Nuclear receptor subfamily 1 group I member 2 (Rattus norvegicus) (Q9R1A7 whole entry, looked up): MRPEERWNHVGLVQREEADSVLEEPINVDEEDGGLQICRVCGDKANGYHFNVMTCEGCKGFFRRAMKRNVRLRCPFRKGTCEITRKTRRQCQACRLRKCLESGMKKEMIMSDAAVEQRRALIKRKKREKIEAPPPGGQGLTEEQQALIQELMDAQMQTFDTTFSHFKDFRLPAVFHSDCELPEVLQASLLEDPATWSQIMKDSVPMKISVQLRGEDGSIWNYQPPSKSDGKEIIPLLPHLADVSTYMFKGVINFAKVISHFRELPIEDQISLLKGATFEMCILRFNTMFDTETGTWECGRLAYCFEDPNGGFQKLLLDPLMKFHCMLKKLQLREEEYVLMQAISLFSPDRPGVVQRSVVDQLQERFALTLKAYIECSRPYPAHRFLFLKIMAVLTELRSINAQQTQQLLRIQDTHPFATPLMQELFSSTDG
Summary of the method: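 Cell-based rPXR luciferase reporter assay, 2,000 cells per well, rested 5hr at 37 C before compound addition in DMSO, then 24 hr at 37 C. One-Glo reagent was added and luminescence read after 30 min at room temperature.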

[17] = target: Nuclear receptor subfamily 1 group I member 2 (Homo sapiens) (UniProt O75469); experiment: CYP3A4 induction through human pregnane X receptor (PXR) by small molecules, qHTS assay (AID 1346984); also: nearly all actives have a fitted effect of over 40% in size; also: potency is read from the fitted curve at half-maximal effect
Summary of the method: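 HepG2-derived DPX-2 line carrying PXR plus a CYP3A4-promoter luciferase reporter; cells plated 5 hr, compound-exposed 24 hr at 37C. CYP3A4 activity probed with 3uM (final) Luciferin-IPA for 3hr, then luciferase read after One-Glo.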

[18] = target: Nuclear receptor subfamily 1 group I member 2 (Homo sapiens) (UniProt O75469); experiment: Human pregnane X receptor (PXR) activation by small molecules, qHTS assay (AID 1346985); also: nearly all actives have a fitted effect of over 40% in size; also: potency is read from the fitted curve at half-maximal effect
Summary of the method: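 DPX-2 cells (HepG2 co-transfected with a PXR response element and a CYP3A4-promoter luciferase construct) were seeded at 2,000 per well, rested 5 hr at 37C, then exposed to DMSO-dissolved compounds for 24 hr. Activation was read as luciferase luminescence.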

[19] = target: Cytochrome P450 1A2 (Homo sapiens) (UniProt P05177); experiment: Cytochrome P450 Family 1 Subfamily A Member 2 (CYP1A2) small molecule antagonists: luciferase reporter qHTS assay (AID 1671199); also: nearly all actives have a fitted effect of over 50% in size; also: potency is read from the fitted curve at half-maximal effect; as to activity change, negative = inhibition: series mostly up to about 120 µM
Chain of Cytochrome P450 1A2 (Homo sapiens) (P05177 whole entry, looked up): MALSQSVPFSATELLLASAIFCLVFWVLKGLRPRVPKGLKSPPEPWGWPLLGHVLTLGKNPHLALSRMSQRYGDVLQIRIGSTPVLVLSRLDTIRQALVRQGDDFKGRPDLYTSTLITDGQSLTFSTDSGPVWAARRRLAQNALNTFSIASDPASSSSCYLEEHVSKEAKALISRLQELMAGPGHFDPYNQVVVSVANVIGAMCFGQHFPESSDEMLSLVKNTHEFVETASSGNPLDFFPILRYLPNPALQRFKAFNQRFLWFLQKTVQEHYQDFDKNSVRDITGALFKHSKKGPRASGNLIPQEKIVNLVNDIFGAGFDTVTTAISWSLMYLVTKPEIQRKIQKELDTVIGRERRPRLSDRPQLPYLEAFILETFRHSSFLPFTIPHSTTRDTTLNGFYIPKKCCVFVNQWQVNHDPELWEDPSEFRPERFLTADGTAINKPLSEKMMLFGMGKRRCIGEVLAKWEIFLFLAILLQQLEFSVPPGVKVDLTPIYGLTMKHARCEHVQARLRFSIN
Summary of the method: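 Luminescence readout (relative luminescence units) after luciferin detection reagent, 20 min RT. Preceded by 1 h room-temperature CYP1A2 reaction with NADPH regeneration solution following 10 min compound preincubation with enzyme and proluciferin substrate. Furafylline positive control.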

[20] = Caspase-3/7 induction in CHO-K1 cells by small molecules, qHTS cell viability counter screen (AID 1346979); also: nearly all actives have a fitted effect of over 35% in size
Summary of the method: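 Following a 5hr settling period, CHO-K1 cells at 1,500 per well received DMSO-dissolved compounds. Cell viability was quantified 16hr later by CellTiter-Fluor fluorescence, measured after 1hr with reagent at 37C.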
% is scaled to controls: 0 for no effect and ±100 for the full control effect.

O=C(O)COc1ccc(Cl)cc1
inactive: Potency [1] | Potency [2] | Potency [3] | Potency [4] | Potency [5] | Potency [6] | Potency [7] | Potency [8] | Potency [9] | Potency [10] | Potency [11] | Potency [12] | Potency [13] | Potency [14]

CO[C@@H]1[C@H](OC(=O)NC(=O)CCl)CC[C@]2(CO2)[C@H]1[C@@]1(C)O[C@@H]1CC=C(C)C
inactive: activation [1] -0.27% [at 11.8 µM] | activity change, negative = cytotoxicity [2] 1.62% [at 19 µM] | caspase activation [3] 1.54% [at 19 µM] | caspase-3/7 activation [4] 1.61% [at 19 µM] | activity change, negative = cytotoxicity [5] -0.84% [at 19 µM] | activity, negative = inhibition [7] 2.96% [at 23.6 µM] | activity change, negative = inhibition [8] 0.618% [at 23.6 µM] | activity change, negative = inhibition [9] -0.397% [at 23.8 µM] | activity change, negative = inhibition [10] -0.551% [at 23.6 µM] | activity change, negative = inhibition [15] -6.64% [at 23.6 µM] | activity change, negative = inhibition [13] 7.85% [at 15.8 µM]
active: Potency [6] 10.6 µM | Potency [11] 21.8 µM | Potency [14] 7.74 µM

O=C1c2ccccc2C(=O)C1C(=O)C(c1ccccc1)c1ccccc1
active: Potency [11] 21.9 µM | Potency [19] 15.5 µM
inactive: Potency [1] | Potency [2] | Potency [3] | Potency [4] | max activation [16] -0.238% | Potency [17] | Potency [18] | Potency [7] | Potency [8] | Potency [9] | Potency [10] | Potency [13] | Potency [14]

COC1=CC(=O)O[C@@H](CCc2ccccc2)C1
inactive: Potency [1] | Potency [2] | Potency [3] | Potency [4] | Potency [5] | Potency [7] | Potency [8] | Potency [9] | Potency [10] | Potency [15] | Potency [13] | Potency [14]
active: Potency [6] 63.6 µM | Potency [11] 5.87 µM | Potency [12] 33 µM

C=CC(=O)OCC(C)C
active: Potency [6] 48.2 µM
inactive: Potency [1] | Potency [2] | Potency [3] | Potency [20] | Potency [4] | Potency [7] | Potency [8] | Potency [9] | Potency [15] | Potency [11] | Potency [12] | Potency [13] | Potency [14]

CCC(COC(=O)c1cc(OC)c(OC)c(OC)c1)(c1ccccc1)N(C)C (configuration not stated)
inactive: Potency [1] | Potency [2] | Potency [3] | Potency [4] | Potency [5] | max activation [16] -1.12% | Potency [7] | Potency [8] | Potency [10] | Potency [19]
active: Potency [6] 29.8 µM | Potency [17] 15.8 µM | Potency [18] 25.1 µM | Potency [15] 0.55 µM | Potency [11] 24.5 µM

Cc1ccccc1C(=O)Nc1cccc(OC(C)C)c1
active: Potency [6] 13.7 µM | Potency [12] 22.4 µM | Potency [19] 5.64 µM
inactive: Potency [1] | Potency [2] | Potency [3] | Potency [4] | Potency [5] | Potency [7] | Potency [8] | Potency [9] | Potency [10] | Potency [15] | Potency [13] | Potency [14]
